# Screens deposited in PubChem by National Center for Advancing Translational Sciences (NCATS).
# Many of the other results were omitted from the sample, so hits are more common in it than they were.
# RORg inh: inhibitors of mouse ROR gamma transcriptional activity. Drosophila S2 Gal4-RORgamma UAS-luciferase reporter, 20 h. Potency, µM (highest dose often 53.6 µM), for inactives: at the top dose activity change, negative = inhibition, hits mostly inhibitors. 310,000 tested, 5.4% active. AID 2551; further: potency means the concentration at half of the fitted maximal effect; on the % scale 0 is the no-effect control and ±100 the full control effect; nearly all actives have a fitted effect of over 60% in size
# Target sequence (P51450 whole entry, looked up, the tested form may be a part): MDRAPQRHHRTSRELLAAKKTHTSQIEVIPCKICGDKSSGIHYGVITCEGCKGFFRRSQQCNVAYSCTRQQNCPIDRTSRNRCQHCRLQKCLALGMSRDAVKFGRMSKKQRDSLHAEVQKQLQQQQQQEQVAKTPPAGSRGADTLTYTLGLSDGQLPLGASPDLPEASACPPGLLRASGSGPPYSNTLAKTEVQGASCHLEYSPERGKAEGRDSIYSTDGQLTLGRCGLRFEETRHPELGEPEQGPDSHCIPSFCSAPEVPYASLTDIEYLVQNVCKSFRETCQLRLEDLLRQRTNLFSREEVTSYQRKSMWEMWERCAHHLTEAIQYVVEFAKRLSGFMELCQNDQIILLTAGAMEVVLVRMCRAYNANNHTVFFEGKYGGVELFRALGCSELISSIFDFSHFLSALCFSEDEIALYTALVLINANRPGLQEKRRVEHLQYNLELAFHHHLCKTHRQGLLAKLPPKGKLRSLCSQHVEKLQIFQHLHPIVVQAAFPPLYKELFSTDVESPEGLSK
#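 Drosophila S2 cells stably expressing Gal4-DBD/mouse RORγ fusion under metallothionein promoter plus UAS-luciferase; compound 1 h, then 700 uM CuSO4 induction for 20 h at ambient temperature; inhibition read as reduced luminescence.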
# ERG Ets-DNA blk: blocks human ERG Ets domain binding to DNA; P11308; fluorescence polarization, His-ERG Ets domain / labelled DNA; Potency, µM (titrated, usually from 76.9 µM), for inactives: top-dose FP activity, negative = inhibition, most hits filed as inhibitors; 370,000 tested, 0.028% active; AID 624246; active means well fitted inhibition curve with a large enough effect in the polarisation, with a control signal flat; inconclusive means small, poorly fitted or top-dose-only effect, or effect the other way, or a change in a side signal; inactive means no such curve, though single readings can be large or run the other way; the % refers to the polarisation;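 further: polarization taken with two DNA probes labelled with fluorescein and Texas red; potency means the concentration at half of the fitted maximal effect; % of control where 0% means no effect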
#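 His-tagged ERG Ets domain (1 uM in the protein solution; 300mM KCl, 50mM Tris-HCl, 1mM EDTA, 1mM DTT, pH 7.5) received compound, then a probe mix of 5 nM fluorescein-DNA and 100nM Texas-615-DNA. Fluorescence polarization was read for both dyes.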
# Integrin act MD: activators of alpha7 integrin expression for muscular dystrophy; alpha7betagal myoblasts, beta-gal FDG fluorescence, 48 h; Potency, µM (doses to about 38.3 µM), without a hit: at the top dose activation, most hits filed as activators; 350,000 tested, 0.064% active; AID 624291;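 further: potency means the concentration at half of the fitted maximal effect; 100% = response of the positive control SU9516; nearly all actives have a fitted effect of over 60% in size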
#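 Alpha7betagal+/- myoblasts (passage 13) were plated 16-24 hr, then exposed to compounds (1:260 dilution of DMSO stock) for 48 hours at 37C. After MPER lysis, β-galactosidase reporter activity was read as FDG fluorescence (ex 480/em 540) after 30 minutes.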
# VP16 counter: Gal4-VP16 reporter inhibition counter-screen | Potency, µM (highest dose often 53.6 µM), for inactives: at the highest dose activity, negative = inhibition, most hits filed as inhibitors | AID 2546 | 310,000 tested, 3.5% active | Drosophila S2 Gal4-VP16 UAS-luciferase, luminescence, 20 h;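 further: Gal4-VP16 expression switched on by copper sulfate through the metallothionein promoter; potency means the concentration at half of the fitted maximal effect; on the % scale 0 is the no-effect control and ±100 the full control effect; nearly all actives have a fitted effect of over 50% in size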
# Giardia kill: Giardia lamblia killing. Giardia lamblia trophozoite viability. activity change, % at 7.66 µM, hits read low. 340,000 tested, 0.15% active. AID 540267; in the data active means activity change below about -80%; inconclusive means between about -30% and that limit;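 further: parasites exposed to compound for two days anaerobically before the ATP read; on the % scale 0 is the no-effect control and ±100 the full control effect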
#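 Luminescence from cellular ATP indicates surviving trophozoites (100 cells/well) following 48 hrs anaerobic compound treatment at 37 deg C; signal develops 15-30 min at room temperature.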
# * = called active by the depositor; ? = inconclusive; / = no result given; [ ] = another dose, or the depositor's remark. Unless noted, the call rests on the fitted dose curve; in most records, active means well fitted curve in the direction sought with a large enough effect; inconclusive means small, poorly fitted or top-dose-only effect, or another doubt; inactive means no such curve, though single readings can be large; an effect the other way counts as inactive or inconclusive.
SMILES,RORg inh,ERG Ets-DNA blk,Integrin act MD,VP16 counter,Giardia kill
CCOC(=O)C(=O)N1CCC(Cc2ccccc2)CC1,-9%,-10%,25%,20%,13
C=CCCCCCCCCC(=O)NNC1CC(=O)N(c2ccccc2)C1=O (centres undefined),0%,-7%,-14%,0%,7
COc1cccc(NC(=S)N2C3CCCC2CC(NC(=O)C2CC2)C3)c1 (centres undefined),0%,-5%,4%,-15%,-5
CC1CN(c2ccc(NC(=S)Nc3ccc(N4CC(C)OC(C)C4)cc3)cc2)CC(C)O1 (centres undefined),2.5µM*,8%,-35%,8.9µM*,2
O=S(=O)(c1ccccc1)N1CCN(c2nc(-c3ccc(F)cc3)nc3cc(Cl)ccc23)CC1,/,/,/,/,-6
CC(C)(C)OC(=O)C[C@@H]1C/C=C\C[C@@H](CC(=O)N(CCO)Cc2ccccc2)C(=O)N[C@@H](c2ccccc2)COC1=O,/,0%,2%,/,2
COc1cc(OC)cc(-c2oc(=O)c3cc(OC)c(OC)cc3c2C(F)(F)F)c1,/,-18%,18%,/,-1
CCn1cc(CNC(=S)Nc2cccc(Cl)c2C)cn1,-40%,0%,-3%,2%,5
COC(=O)/C=C1/S/C(=N/N=C/c2ccco2)NC1=O,14µM*,5%,-6%,?,3
CC(C)(C)OC(=O)NCCCCCNC(=O)c1nc[nH]c1C(=O)N1CCN(c2ccccc2)CC1,/,-4%,-9%,/,7
CCOc1ccc2nc(N3C(=O)/C(=C/c4ccccc4)NC3=S)sc2c1,1.3µM*,/,27%,1.1µM*,?
C=CCNC(=S)N/N=C/c1ccc(C)c([N+](=O)[O-])c1,1.1µM*,-1%,-17%,4.5µM*,-4
COc1cc(/C=N/Nc2cccc3cccnc23)cc(OC)c1O,10µM*,-10%,-61%,?,-9
N#C/C(=C(/O)COC(=O)c1ccc2c(c1)OCCO2)c1nc2ccccc2[nH]1,?,12%,-19%,16%,18
COCCN(CCOC)S(=O)(=O)c1ccc(C(=O)Nc2nnc(C3CC3)o2)cc1,4.5µM*,-7%,-29%,3.5µM*,4
Cc1ccccc1C(=O)NC(=S)N(C)C1CCCCC1,?,-5%,23%,2.8µM*,5
O=C(CCc1ccccc1)Nc1cc(C(F)(F)F)ccc1Cl,?,-2%,19%,3%,20
CCCCCC(=O)NC(=S)Nc1ccc(Cl)cn1,7.1µM*,8%,0%,7.9µM*,5
O=C(NC(=S)Nc1ccccc1)c1cc(-c2ccccc2)nc2ccccc12,0.28µM*,1%,14%,4.5µM*,-7
Cc1ccc(-n2c(C)nc3c(cnn3-c3ccc(F)cc3)c2=O)cc1C,?,-13%,25%,6.3µM*,9
CSc1nsc(SCC(=O)Nc2ccccc2)n1,25%,-3%,-21%,-17%,-6
O=C(Cc1cccs1)NNC(=S)NCc1ccc(Cl)cc1,4µM*,-21%,-2%,-15%,-2
O=C(N/N=C/c1ccccn1)c1cc(-c2ccc(Br)cc2)nc2ccccc12,0.63µM*,-9%,-31%,1.1µM*,-10
Cn1c(=O)c2c(nc(NCCc3ccccc3)n2Cc2ccc(F)cc2)n(C)c1=O,?,-6%,10%,22µM*,-10
CCC1=C(OC(=O)N(CC)CC)N2C(=O)OC(=NCCOC)[C@]2(C)[C@H]2C1=CC[C@H]1C(=O)N(CC)C(=O)[C@H]12,1%,/,/,2%,/
SMILES,RORg inh,ERG Ets-DNA blk,Integrin act MD,VP16 counter,Giardia kill
CC(=O)N1CCN(c2ccc(NC(=O)c3cc4ccccc4o3)cc2)CC1,?,5%,15%,21%,-25
CCNC(=S)NNC(=O)c1nn(C)c(C)c1Cl,?,-3%,1%,-10%,-9
CC(C(=O)Nc1ccccc1-c1ccccc1)N(C)Cc1nc2ccccc2c(=O)[nH]1 (centres undefined),14µM*,-1%,-3%,-8%,-6
CC(C(=O)Nc1ccc(C#N)cc1)N(C)CC(=O)Nc1cccc(F)c1 (centres undefined),24%,-6%,4µM*,9%,75
CC(C)Sc1nnc(NC(=O)CCc2ccccc2)s1,11%,-1%,11%,-20%,12
CCN(C(=O)Cn1c(SCC(=O)Nc2ccc(OC)cc2)nc2ccccc21)c1cccc(C)c1,/,7%,/,/,/
CCc1c(C)sc2c1CCN(C(=O)Nc1cc(Cl)c(OC)cc1OC)C2c1ccccc1 (centres undefined),/,1%,/,/,/
CC1CN(C(=O)Nc2ccc(C(=O)NCc3ccccc3F)cc2)c2ccccc2S1 (centres undefined),/,5%,/,/,/
COC(=O)C/C=C\[C@H](C)[C@@H](OCc1ccccc1Br)C(C)C,-18%[10 µM],/,/,-6%[10 µM],/
CC1CC2C3CC(F)C4=CC(=O)C=C[C@@]4(C)[C@@]3(F)C(O)C[C@]2(C)[C@]1(O)C(=O)COC(=O)C(C)(C)C (some centres undefined),38%,/,/,-7%,/
Fc1ccc(C(CNC(=S)NC2CCCCC2)N2CCOCC2)cc1 (centres undefined),8.9µM*,8%,-27%,?,11
CCOC(=O)c1ccc(-c2ccc(/C=C(\C#N)C(=O)NCc3cccs3)o2)cc1,?,3%,?,3.2µM*,6
COc1ccc(C(=O)Nc2cc(C(C)=O)c(C)oc2=O)cc1,11µM*,7%,-45%,?,-22
CCOP(=O)(OCC)C(NC(=O)Nc1c(C)cc(C)cc1C)c1ccccc1 (centres undefined),-3%,-11%,6%,-7%,-8
CCOC(=O)c1ccc(NC(=O)CN2CCN(CCN=CC3=C(O)CC(C)(C)CC3=O)CC2)cc1,-12%,-5%,-3%,-6%,11
Cc1nnnn1/C(=C\c1ccccc1)C(=O)OCC(=O)NC(C)(C)C,13µM*,/,-18%,20µM*,-4
CCOc1ccc(NC(=O)Cn2sc3nc(C)cc(C)c3c2=O)cc1,?,-9%,6%,11µM*,10
Cc1nn(-c2ccccc2)c(Cl)c1/C=N/NC(=O)CNc1n[nH]c(=O)[nH]c1=O,-11%,/,/,-5%,/
CN(C)c1ccc(C(=S)N2CCCCCC2)cc1,20µM*,5%,-53%,-21%,28
CCOc1ccc(NC(=O)CN(C)C(=O)c2ccc(=O)[nH]c2)cc1OCC,11µM*,-3%,0%,15%,-4
Cc1nc2ccccn2c1C(=O)N/N=C/c1ccccc1,1%,-8%,13%,-4%,8
CC1(C)OC(C(O)(c2cc(C(F)(F)F)cc(C(F)(F)F)c2)c2cc(C(F)(F)F)cc(C(F)(F)F)c2)C(C(O)(c2cc(C(F)(F)F)cc(C(F)(F)F)c2)c2cc(C(F)(F)F)cc(C(F)(F)F)c2)O1 (centres undefined),4%[10 µM],/,/,0%[10 µM],/
COc1ccc(CN2COc3ccc4c(-c5ccccc5)cc(=O)oc4c3C2)cc1OC,/,-4%,/,/,/
O=C(COc1ccccc1)Nc1nnc(-c2ccc3c(c2)CCCC3)o1,5.6µM*,-2%,-5%,3.5µM*,-7
CC1CC(C)CN(C(=O)CCCn2c(=S)[nH]c3ccccc3c2=O)C1 (centres undefined),7.9µM*,0%,6%,13µM*,-6
C=CCn1c(N2CCN(c3ccc(OC)cc3)CC2)nc2c1c(=O)[nH]c(=O)n2C,?,-4%,-11%,-12%,-18
Cc1ccc(S(=O)(=O)N2CCCN(c3nc(-c4cccs4)nc4ccccc34)CC2)cc1,/,/,/,/,1
O=C(Nc1ccccc1)c1ccc(COc2ccccc2)cc1,-1%,6%,0%,-2%,6
COCCNC(=S)N1CCc2cc(OC)c(OC)cc2C1COc1cc(C)cc(C)c1 (centres undefined),?,-12%,0%,22µM*,1
